Screening results as filed in PubChem BioAssay.
Only some compounds are listed: those with a hit (about 2.4% of all), similar ones and a draw of the others.
MCL1 BIM primary: inhibitors of MCL1 binding to BIM-BH3, primary screen, biochemical, fluorescence polarization; GST-MCL1 / FITC-Bim-BH3 fluorescence polarization; AID 2057, 2009; hit rate 0.68% among 320,000; inhibition, % at 10.9 µM;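 active = inhibition above the mean inhibition of all tested compounds plus 3 SD, set per campaign, cut at about 40% in these data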;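 note: 0% = DMSO wells and 100% = unlabeled Bim-BH3 peptide control; higher means more loss of mP so more displacement of Bim peptide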
Target sequence (Q07820 whole entry, looked up): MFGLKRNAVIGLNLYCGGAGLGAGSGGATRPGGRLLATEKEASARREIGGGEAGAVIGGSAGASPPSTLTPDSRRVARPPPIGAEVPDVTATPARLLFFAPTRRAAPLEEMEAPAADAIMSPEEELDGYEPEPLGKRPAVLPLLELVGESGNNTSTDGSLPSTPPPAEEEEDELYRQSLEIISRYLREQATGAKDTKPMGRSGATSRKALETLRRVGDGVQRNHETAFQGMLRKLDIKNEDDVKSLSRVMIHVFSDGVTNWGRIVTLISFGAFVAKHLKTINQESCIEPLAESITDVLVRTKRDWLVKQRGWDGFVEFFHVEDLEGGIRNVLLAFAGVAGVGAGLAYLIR
Mcl1 Noxa PPI: Mcl-1/Noxa binding inhibitors, primary screen, biochemical, TR-FRET, 1536-well; hit rate 1.5% among 220,000; inhibition, % at 21.7 µM; AID 1022, 2008; Induced myeloid leukemia cell differentiation protein Mcl-1 (Homo sapiens), Q07820; TR-FRET Mcl-1/Noxa peptide binding, 2 h;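 active = compounds that cut the protein-peptide binding signal by more than 50% relative to plate controls in a single-dose test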;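 note: His-tagged Mcl-1 with rhodamine Noxa BH3 peptide and terbium anti-His antibody; 0% = Mcl-1 plus Noxa peptide wells and 100% = peptide-only wells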
Mcl1 Bid PPI: Mcl-1/Bid binding inhibitors, primary screen, biochemical, TR-FRET, 1536-well | Induced myeloid leukemia cell differentiation protein Mcl-1 (Homo sapiens), Q07820 | TR-FRET Mcl-1/Bid-Dy647 peptide binding | inhibition, % at 21.7 µM | hit rate 0.97% among 220,000 | AID 1021, 2008;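 active = compounds that cut the binding signal by more than half at the single screening dose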;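 note: His-tagged Mcl-1 with europium anti-His antibody binding Bid BH3 peptide; 0% = Mcl-1 plus peptide wells and 100% = peptide-only wells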
TNF death inh: inhibitors of TNF-alpha triggered necroptosis, primary screen, cell-based, Jurkat FADD-/-, single concentration. Jurkat FADD-/- TNF necroptosis rescue, ATP luminescence, 24 h; 0 = TNF only, 100 = no-TNF cells. activation (protection from cell death), % at 10 µM. hit rate 0.068% among 220,000;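 active = activation, meaning protection from cell death, of at least 50% relative to plate controls; inactive = activation below 50%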;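 note: necroptosis triggered by 40 ng/mL TNF-alpha added together with compound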
Bim-Mcl-1: inhibitors of Bim peptide binding to Mcl-1, primary screen, biochemical, bead-based flow cytometry, multiplex; Induced myeloid leukemia cell differentiation protein Mcl-1 (Homo sapiens), Q07820; Bim peptide-Mcl-1 binding; inhibition, % at 10 µM; hit rate 0.1% among 190,000; in the data active = inhibition above about 40%;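 note: 0% = no compound tracer wells and 100% = peptide blocker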
zVAD death inh: inhibitors of zVAD-triggered necroptosis, primary screen, L929 cells | L929 zVAD necroptosis rescue, ATP luminescence, 24 h; with zVAD 60 µM | viability rescue, % at 10 µM | hit rate 0.38% among 220,000;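 active = activation, scaled between plate controls, above about 75%, limit read from the data; inactive = activation under that limit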;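 note: 0% = zVAD with DMSO and 100% = DMSO alone without zVAD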
BCLXL inh confirm: Bcl-xL inhibitors blocking Bim BH3 binding, confirmation, counter-screen for MCL1 inhibitor project, biochemical, fluorescence polarization; shares compounds with MCL1 BIM primary; GST-Bcl-xL / FITC-Bim BH3 peptide FP binding; inhibition, % at 10.9 µM; hit rate 54% among 1,700; AID 2166, 2009;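 active = inhibition above a cutoff equal to the mean inhibition of all tested compounds plus 3 SD, cut at about 30% in these data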;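 note: 0% = DMSO wells and 100% = unlabeled Bim BH3 control peptide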
Target sequence (Q07817 whole entry, looked up): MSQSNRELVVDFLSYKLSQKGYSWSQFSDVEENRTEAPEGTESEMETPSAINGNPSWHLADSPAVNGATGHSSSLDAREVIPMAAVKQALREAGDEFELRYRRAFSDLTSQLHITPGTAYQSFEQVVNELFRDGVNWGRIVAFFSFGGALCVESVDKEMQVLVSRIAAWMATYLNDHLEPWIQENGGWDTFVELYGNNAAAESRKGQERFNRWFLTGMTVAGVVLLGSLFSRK
MCL1 BIM confirm: inhibitors of MCL1 binding to BIM-BH3, confirmation, biochemical, fluorescence polarization, triplicate; shares compounds with MCL1 BIM primary; GST-MCL1 / FITC-Bim-BH3 fluorescence polarization; inhibition, % at 10.9 µM; hit rate 61% among 1,700; AID 2168, 2009;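 active = inhibition above the average of all tested compounds plus 3 SD, cut at about 40% in these data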;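 note: 0% = DMSO wells and 100% = unlabeled Bim-BH3 control peptide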
* = called active by the depositor; / = no result shown; + = active, no number.

SMILES	MCL1 BIM primary	Mcl1 Noxa PPI	Mcl1 Bid PPI	TNF death inh	Bim-Mcl-1	zVAD death inh	BCLXL inh confirm	MCL1 BIM confirm
CCOC(=O)c1c(NS(=O)(=O)Cc2ccccc2)sc2c1CCCC2	9	30	8	-1	0	0	/	/
CN(C(=S)NC(=O)c1ccc(Cl)cc1)C1CCCCC1	31	/	/	/	/	/	/	/
O=C(Cn1cnc2sc(-c3ccccc3)cc2c1=O)NCc1ccco1	62*	62*	14	-12	-3	0	22	62*
COc1cccc(F)c1C(=O)NC(=O)Nc1ccc2nc(C)oc2c1	119*	23	-45	1	/	1	54*	40
Cc1c(NC(=O)c2ccc(NC(=O)C3CC3)cc2)cccc1C(=O)O	5	/	/	/	/	/	/	/
N#Cc1c(-c2ccc(F)cc2)cc(-c2cccnc2)nc1N	4	-122	7	0	-2	-1	/	/
COc1cc(/C=N/NC(=O)c2nc(-c3ccccc3)n(-c3ccccc3)n2)ccc1O	16	11	-61	1	-2	1	/	/
CCCC1OC23CCCCC2C(C#N)(C(=N)O3)C1(C#N)C#N (stereo not given)	56*	6	-13	-3	-1	0	17	16
COc1ccc(OC)c2[nH]c(=O)c(CCNS(=O)(=O)c3ccc(Cl)cc3)cc12	44*	11	-9	0	-2	0	6	3
C/C(O)=c1/ccc2cccc3nc(C)nc1c23	61*	1	-28	-4	3	2	62*	57*
O=C(N/N=C/C1=C(N2CCOCC2)C(=C\c2ccccc2)/CC1)Nc1ccccc1	1	-19	-16	2	-11	0	/	/
N#C/C(=C\c1ccc[nH]1)C(=O)Nc1ccccc1Cl	47*	/	/	/	/	/	26	33
COc1ccc(S(=O)(=O)Nc2cc(SCC(=O)O)c(O)c3ccccc23)cc1	/	/	/	/	/	/	30	/
O=c1ccc2c(-c3ccccc3)c3ccc(O)cc3oc-2c1	110*	/	/	/	/	/	119*	121*
Clc1cccc(Cl)c1C1Nc2cccc3cccc(c23)N1	14	/	/	/	/	/	/	/
Cc1ccc(-c2nc(N3CCOCC3)sc2C(=O)N2CCOCC2)cc1	1	0	-16	1	-3	1	/	/
Cc1ccc2c(c1)c1nc3ccccc3nc1n2C	76*	/	/	/	/	/	84*	136*
CCOC(=O)C1=C(O)/C(=C/c2cn(CC(=O)NCC3CCCO3)c3ccccc23)SC1=Nc1ccc(C)cc1 (stereo not given)	77*	/	/	5	/	-1	109*	109*
OCc1cccc[n+]1Cc1ccccc1	-5	/	/	/	/	/	/	/
Cc1ccc2nc3c(cc(C(=O)NCc4ccco4)c(=N)n3Cc3ccco3)c(=O)n2c1	58*	22	-31	-6	-1	-1	13	7
Cc1c(C(=O)O)sc2nc(CSc3nnc(-c4ccc(F)cc4)n3C)[nH]c(=O)c12	3	15	-33	-1	2	-1	/	/
CSc1c(C#N)c(N)nc2sc(C(=O)c3ccccc3)c(N)c12	58*	6	-38	3	/	0	71*	87*
O=C(N/N=C/c1ccncc1)c1cccc(S(=O)(=O)Nc2ccc(Cl)cc2)c1	52*	3	79*	0	/	-1	-1	74*
COc1ccc(-c2sc3ccc(N4CCOCC4)cc3c2-c2ccc(OC)c(F)c2)cc1	-8	/	/	/	/	/	/	/
Cn1c(=O)c(NCCO)c2c3c(cccc31)C(=O)c1ccccc1-2	123*	-174	-21	0	-2	2	125*	129*
SMILES	MCL1 BIM primary	Mcl1 Noxa PPI	Mcl1 Bid PPI	TNF death inh	Bim-Mcl-1	zVAD death inh	BCLXL inh confirm	MCL1 BIM confirm
COC(=O)c1ccc(CNC(=O)COC(=O)C2CC3C=CC2C3)cc1 (stereo not given)	4	-12	-34	0	-2	2	/	/
Cc1ccc(/C=C/C(=O)Nc2cccc3cccnc23)o1	84*	21	-7	1	1	0	32*	40*
COc1ccc(/C=N/N=C2/CC(C)(C)Cc3n[nH]c(=O)cc32)cc1	155*	17	-47	0	1	3	49*	63*
CC(NC(=O)C(NS(=O)(=O)c1cccc2nsnc12)C(C)C)c1ccccc1 (stereo not given)	9	/	/	/	/	/	/	/
CCC1CSC(Nc2ccc(C(=O)/C=C/c3ccc(Br)cc3)cc2)=N1 (stereo not given)	6	38	31	1	4	1	/	/
Cc1ccc(S(=O)(=O)c2cc3c(=O)n4ccccc4nc3n(Cc3ccco3)c2=N)cc1	58*	72*	26	-3	1	-1	25	20
Cn1c(=O)c2c(nc(Sc3ncnn3CC(=O)N3CCOCC3)n2C)n(C)c1=O	-9	-20	-40	6	/	0	/	/
Cn1c(COc2ccc(Cl)cc2)nnc1SCC(=O)NC1CCCC1	-3	/	/	/	/	/	/	/
CCCCC1(C)NC(=S)N2N1C(=S)NC2(C)CCCC (stereo not given)	1	5	-13	-1	/	0	/	/
CCCCNc1c2c3c(cccc3n(C)c1=O)C(=O)c1ccccc1-2	+	-60	-10	-7	2	-1	178*	+
CC(C(=O)OCC(=O)c1ccc(Br)cc1)N1C(=O)C2C3C=CC(C3)C2C1=O (stereo not given)	1	/	/	/	/	/	/	/
COc1ccccc1-n1c(C)c2c(OC)cccc(=O)c2c1C	40*	23	-39	1	0	0	21	24
COc1ccc(C(CNC(=O)C(=O)NC2CCCC2)N2CCN(C)CC2)cc1 (stereo not given)	6	/	/	/	/	/	/	/
C=CCN=c1scc(-c2ccco2)n1/N=C/c1ccc(O)c(O)c1O	50*	84*	-94	-18	/	0	29	78*
Cc1cccc(NC(=O)CNC(=O)CCc2nc3sc4c(c3c(=O)[nH]2)CCCC4)c1C	43*	/	/	/	/	/	34*	67*
